From PubChem BioAssay AID738 (SRMLSC, 2007)
Screen size: about 98,000 compounds; about 4,900 (5%) were called active. The sample holds actives, similar compounds and a random draw of the others, so the mix is not that of the screen. Unmarked numbers belong to inactive results. Cut-off read from the data, not from the text of the source: active = inhibition above about 30%; inactive = the rest.

Assay: yeast control strain growth suppression – counter-screen for post-Golgi transport modulator project, primary screen (AID 738)
Conditions: efflux-deficient yeast background strain, growth absorbance A615, 16 h; at 10 µM; active compounds read high
Work on `CC(CNC(=O)c1ccc(Br)o1)NC(=O)c1ccc(Br)o1` (stereo unspecified) yielded an inhibition of 18.5%.
With `NC(N)=N/N=C/c1ccc(OCc2ccc(Cl)cc2Cl)cc1` the inhibition was 67.2% (active).
For `Cc1nc(SCC(=O)N2CCc3ccccc3C2)c2c(C)c(C)sc2n1`, the inhibition was 49.5% (active).
Work on `COc1cccc(N(CC(=O)N2CCc3ccccc3C2)S(C)(=O)=O)c1` yielded an inhibition of 2.59%.
With `COc1ccccc1N1CC(C(=O)Nc2ccc(S(=O)(=O)N3CCOCC3)cc2)CC1=O` (stereo unspecified) the inhibition was 5.2%.
In the case of `Cc1ccsc1C(C(=O)NC1CCCCC1)N(C(=O)Cc1cccs1)C1CC1` (stereo unspecified), the inhibition is reported as 34.2% (active).
In the case of `COc1cc(Cl)c(S(=O)(=O)N2CCN(Cc3ccc4c(c3)OCO4)CC2)cc1Cl`, the inhibition is reported as 60.2% (active).
Work on `O=C(N/N=C\c1ccc(-c2ccc(Cl)c(Cl)c2)o1)C(=O)N1CCCC1` yielded an inhibition of -8.31%.
`Cc1cc(C)c(S(=O)(=O)NCC2CCC(C(=O)NCc3ccc4c(c3)OCO4)CC2)c(C)c1` (stereo unspecified) gave an inhibition of 15.2%.
In the case of `COc1cc(OC)c(-n2c(C)cc(C=O)c2C)cc1Cl`, the inhibition is reported as 20.4%.
Work on `CCOC(=O)/C(C#N)=C/c1ccc(OCC(=O)Nc2ccccc2)c(OC)c1` yielded an inhibition of 2.95%.
`Clc1ccc(-c2cc(COc3ccccc3)no2)cc1Cl` gave an inhibition of 5.93%.
Molecule `COc1cc(-c2nn3c(-c4cccc(C)c4)nnc3s2)cc(OC)c1OC` has an inhibition of 26.7%.
Work on `CSc1cc(C)n(-c2ccccc2C)c(=S)c1C(C)=O` yielded an inhibition of 4.46%.
`CCOc1cc(C(=O)Nc2ncccn2)cc(OCC)c1OCC` showed an inhibition of -2.73%.
With `CC1Cc2nc(SCC(=O)Nc3ccccc3F)n(C)c(=O)c2S1` (stereo unspecified) the inhibition was 25.6%.
`CCOc1cc2[nH]c(=S)n(CCN3CCCCC3C)c(=O)c2cc1OCC` (stereo unspecified) showed an inhibition of -3.72%.
`O=C(CSc1nnc(-c2ccccc2)o1)N1CCOCC1` showed an inhibition of 7.42%.
Molecule `O=c1c2ccccc2c(-c2ccc(F)cc2)nn1-c1ccc(C(F)(F)F)cc1` has an inhibition of 23.4%.
`COc1ccc(Oc2coc3cc(OC(=O)c4cncc(Br)c4)ccc3c2=O)cc1` showed an inhibition of -3.94%.
With `CCCn1c(SCC(=O)c2ccc3c(c2)OCCO3)nnc1C(C)C` the inhibition was 43.7% (active).
Work on `O=C(CSc1nc2ncccc2[nH]1)Nc1ccc2c(c1)OCCO2` yielded an inhibition of 0.61%.
`C=CCn1c(Oc2ccc(C(=O)OC)cc2)nc2c1c(=O)n(C)c(=O)n2C` gave an inhibition of 11.7%.
For `CCOC(=O)CSc1nnc(-c2ccncc2)o1`, the inhibition was 2.24%.
In the case of `OC(COc1ccc2c(c1)CCC2)CN1CCN(c2cccc(Cl)c2)CC1` (stereo unspecified), the inhibition is reported as 82.4% (active).
`Nc1ccc(C(=O)OCC(=O)NC2CCCc3ccccc32)cc1[N+](=O)[O-]` (stereo unspecified) showed an inhibition of 16.1%.
